Reference: the supplement of paper PMC4206461

System: Pseudomonas aeruginosa PA14 dppBCDF deletion mutant
Assay: respiration area under curve with compound as sole nitrogen source, 24 h (OmniLog AUC (arbitrary units)); higher = more respiration / better utilisation as nitrogen source, active = 2000 or more; extreme values may be limits of the assay
Method: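 Biolog Phenotype MicroArray plates PM6-PM8: each di/tripeptide is the sole nitrogen source. Tetrazolium reduction was read in the OmniLog every 15 min for 24 h at 37°C and summarised as area under the respiration curve (arbitrary units). Values below 2000 count as no respiration. Strain is the dipeptide ABC transporter deletion mutant.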

Structure (SMILES)	respiration area under curve
CC(C)C[C@H](N)C(=O)NCC(=O)NCC(=O)O (plate: PM8)	5290 (active)
NCC(=O)N[C@@H](CCCN=C(N)N)C(=O)O (plate: PM6)	7970 (active)
C[C@H](N)C(=O)N1CCC[C@H]1C(=O)O (plate: PM6)	717 (inactive)
C[C@@H](O)[C@H](N)C(=O)NCC(=O)O (plate: PM7)	0.75 (inactive)
N[C@@H](CC(=O)O)C(=O)N[C@@H](CCC(=O)O)C(=O)O (plate: PM6)	0 (inactive)
N[C@@H](Cc1ccccc1)C(=O)N[C@@H](CO)C(=O)O (plate: PM7)	1830 (inactive)
CSCCC(NC(=O)C(N)C(C)C)C(=O)O (stereo not given) (plate: PM8)	397 (inactive)
CSCC[C@H](N)C(=O)NCC(=O)O (plate: PM7)	33.2 (inactive)
N[C@@H](Cc1ccc(O)cc1)C(=O)NCC(=O)O (plate: PM7)	3760 (active)
CC(C)[C@H](N)C(=O)N[C@@H](CCCN=C(N)N)C(=O)O (plate: PM7)	11700 (active)
CSCC[C@H](N)C(=O)N[C@H](C(=O)O)C(C)C (plate: PM7)	1430 (inactive)
N[C@@H](CC(=O)O)C(=O)N[C@@H](Cc1ccccc1)C(=O)O (plate: PM6)	15.5 (inactive)
N[C@@H](Cc1c[nH]c2ccccc12)C(=O)N[C@@H](Cc1ccc(O)cc1)C(=O)O (plate: PM7)	236 (inactive)
CC(C)C[C@H](N)C(=O)NCC(=O)O (plate: PM6)	4090 (active)
NCC(=O)NCC(=O)NCC(=O)O (plate: PM8)	5.75 (inactive)
C[C@H](N)C(=O)N[C@@H](CO)C(=O)O (plate: PM6)	6740 (active)
CSCC[C@H](NC(=O)[C@@H](N)CCCN=C(N)N)C(=O)O (plate: PM6)	9400 (active)
CC(C)C[C@H](N)C(=O)N[C@@H](Cc1ccccc1)C(=O)O (plate: PM6)	3930 (active)
CSCC[C@H](NC(=O)CN)C(=O)O (plate: PM6)	0 (inactive)
CC(C)C[C@H](NC(=O)[C@@H](C)N)C(=O)O (plate: PM8)	0 (inactive)

Structure (SMILES)	respiration area under curve
NC(=O)C[C@H](N)C(=O)N[C@@H](CCC(=O)O)C(=O)O (plate: PM6)	1590 (inactive)
CC[C@H](C)[C@H](N)C(=O)N[C@H](C(=O)O)[C@@H](C)CC (plate: PM6)	0 (inactive)
CC(C)C[C@@H](N)C(=O)N[C@H](CC(C)C)C(=O)O (plate: PM8)	0 (inactive)
N[C@@H](Cc1ccccc1)C(=O)NCC(=O)O (plate: PM7)	872 (inactive)
CC[C@H](C)[C@H](N)C(=O)N[C@@H](Cc1c[nH]c2ccccc12)C(=O)O (plate: PM6)	76.8 (inactive)
CC[C@H](C)[C@H](N)C(=O)N[C@@H](CC(C)C)C(=O)O (plate: PM8)	924 (inactive)
C[C@H](NC(=O)[C@@H]1CCCN1)C(=O)O (plate: PM7)	103 (inactive)
CC[C@H](C)[C@H](N)C(=O)N[C@@H](CCC(N)=O)C(=O)O (plate: PM6)	873 (inactive)
CC(C)[C@H](N)C(=O)N[C@@H](CCC(N)=O)C(=O)O (plate: PM8)	1010 (inactive)
CC(NC(=O)C(N)CC(=O)O)C(=O)O (stereo not given) (plate: PM8)	12.2 (inactive)
CSCC[C@H](N)C(=O)N[C@@H](Cc1c[nH]c2ccccc12)C(=O)O (plate: PM7)	2520 (active)
CC(C)[C@H](NC(=O)[C@@H](N)CC(=O)O)C(=O)O (plate: PM6)	524 (inactive)
N[C@@H](Cc1ccccc1)C(=O)N[C@@H](Cc1ccc(O)cc1)C(=O)O (plate: PM8)	881 (inactive)
CC[C@H](C)[C@H](NC(=O)[C@@H](N)Cc1ccccc1)C(=O)O (plate: PM7)	6010 (active)
CSCCC(NC(=O)C(N)CC(C)C)C(=O)O (stereo not given) (plate: PM6)	686 (inactive)
N[C@@H](CCC(=O)O)C(=O)N[C@@H](Cc1ccc(O)cc1)C(=O)O (plate: PM6)	44 (inactive)
C[C@H](N)C(=O)N[C@@H](Cc1c[nH]c2ccccc12)C(=O)O (plate: PM6)	3230 (active)
CC(C)[C@H](N)C(=O)N[C@@H](Cc1ccccc1)C(=O)O (plate: PM8)	3500 (active)
CC[C@H](C)[C@H](N)C(=O)N[C@H](C(=O)O)C(C)C (plate: PM6)	545 (inactive)
NCC(=O)N[C@@H](Cc1ccccc1)C(=O)N[C@@H](Cc1ccccc1)C(=O)O (plate: PM8)	1840 (inactive)
